# Experimental data reported in PubChem BioAssay.
# Values joined by “and” are separate entries in the source; they are usually repeats but may differ in a detail not shown here. Equal values may be shown once. Active and inactive are the calls of the source.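 Rule for the calls, unless noted: active = primary screen active and over 50% activation in each of two duplicate runs; inactive = the rest.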
# Test system: transient receptor potential cation channel C4 beta (TRPC4), mouse
# Assay: activators of mouse TRPC4 channel, confirmation, cell-based, second round, Fluo4, HEK293 TRPC4beta/mu-opioid, 1 µM (AID 2461);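 for activation: 0% = wells without test compound as baseline of integrated fluorescence ratio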
# Settings: Fluo4 calcium fluorescence, at 1 µM; hits give high values
SMILES,outcome,activation
COc1ccc(C(CNC(=O)COc2ccccc2OC)N(C)C)cc1OC (stereo not drawn),inactive,
COc1ccc(C(CNC(=O)CCOc2ccccc2)N(C)C)cc1 (stereo not drawn),,77% (active)
CN(C)C(CNc1ccc(C(F)(F)F)cn1)c1ccccc1 (stereo not drawn),inactive,
Fc1ccc(-n2cc(CNCCc3cccnc3)c(-c3ccccc3Cl)n2)cc1,inactive,
CCOC(=O)c1ccc(NC(=O)NCCc2cnc[nH]2)cc1,,136% (active)
CN1CCN(C(=O)c2cccn(Cc3c(Cl)cccc3Cl)c2=O)CC1,,88% (active)
Cc1sc2ncnc(NCC(c3ccccc3)N(C)C)c2c1C (stereo not drawn),,120% (active)
O=C(O)C1C2C=CC(C2)C1C(=O)N1CCN(C/C=C/c2ccccc2)CC1 (stereo not drawn),inactive,
CCCCN(CC)CCNC(=O)c1cc2c(-c3ccc(Cl)cc3)nn(C)c2s1,inactive,
O=C(Nc1ccncc1)c1ccc(Cl)c(S(=O)(=O)N2CCc3ccccc32)c1,inactive,
CC(=O)OCC[N+](C)(C)C,,81% (active) and 93% (active)
COc1ccc(CCN(C)C(=O)C2CCCN(C3CCN(Cc4ccccc4)CC3)C2)cc1OC (stereo not drawn),,64% (active)
Cc1cc(C)cc(NC(=S)N2CCN(c3ncc(C(F)(F)F)cc3Cl)CC2)c1,inactive,
COc1ccc(C(CNC(=O)Cc2ccc(-c3ccccc3)cc2)N(C)C)cc1 (stereo not drawn),,112% (active)
O=c1c(Cc2ccccc2)c(O)ccn1CCc1cnc[nH]1,inactive,
COc1ccc(C(=O)NNC(=S)NC(=O)c2cccs2)cc1,inactive,
CCC(=O)NC(C)C(c1cccs1)N1CCN(c2ccccc2)CC1 (stereo not drawn),inactive,
NCCCNC(=O)c1cc2ccccc2[nH]1,inactive,
Cn1c2ccccc2c(=O)c2c(=O)n(C3CCCCC3)c(-c3ccco3)nc21,inactive,
COc1ccc(-n2c3c(cc(C(=O)NNc4ccccc4)c2=O)C(=O)CC(C)(C)C3)cc1,inactive,

SMILES,outcome,activation
O=C(c1sc2ccccc2c1Cl)N(Cc1ccccc1)C1CCS(=O)(=O)C1 (stereo not drawn),inactive,
CN(C)C(CNC(=S)Nc1ccc(Cl)cc1)c1cccnc1 (stereo not drawn),,118% (active)
O=C1/C(=C\c2cc([N+](=O)[O-])ccc2O)SC(=S)N1Cc1ccc(Cl)cc1,inactive,
Cc1ccc(C(=O)NNC(=S)NC(=O)COc2ccccc2)cc1,inactive,
CCCCCc1c(O)nc(SCCN(C)C)[nH]c1=O,inactive,
CC1CC(C)CN(CCCNS(=O)(=O)c2cc(Br)cc3c2N(C(=O)C2CC2)CC3)C1 (stereo not drawn),,114% (active)
CN1C2C=C(N(CCc3ccccc3)C(=O)c3ccc(Cl)cc3)CC1CC2 (stereo not drawn),inactive,
Cc1ccccc1C(=O)NNC(=S)NC(=O)COc1ccccc1,inactive,
CCOC(=O)C1(CC2CCCCO2)CCN(Cc2cc(F)ccc2-n2cccn2)CC1 (stereo not drawn),inactive,
Cc1ccc(NC(=O)CCN2CCC(Cc3ccccc3)CC2)cc1,inactive,
CCCn1ncc(CN2CCC(n3nccc3NC(=O)CCc3ccccc3)CC2)c1C,,115% (active)
Cc1sc2ncnc(NCC(c3ccco3)N(C)C)c2c1C (stereo not drawn),,116% (active)
CCCN(CCC)CCNC(=O)CCC(=O)Nc1ccc2nc(N3CCOCC3)cc(C)c2c1,,67% (active)
CCN1CCN(c2c(Cl)cccc2NC(=O)c2ccc([N+](=O)[O-])cc2)CC1,inactive,
CN1CCN(c2ccc(NC(=O)c3ccc(-c4cccc([N+](=O)[O-])c4)o3)cc2)CC1,inactive,
OCCC1CN(Cc2ccccc2-c2ccco2)CCN1Cc1ccccc1 (stereo not drawn),inactive,
CN(C)C(CNC(=O)NC1CCCCC1)c1cccnc1 (stereo not drawn),,98% (active)
O=C1S/C(=C\c2ccc(N3CCOCC3)o2)C(=O)N1Cc1c(F)cccc1Cl,inactive,
COCCCn1c(N)c(-c2nc3ccccc3n2C)c2nc3ccccc3nc21,inactive,

# Test system: TRPC4 (transient receptor potential cation channel C4 beta), mouse
# Assay: positive allosteric modulators of mouse TRPC4, confirmation, cell-based, second round, Fluo-4, HEK293 TRPC4beta/mu-opioid, 1 µM (AID 2554;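 active = primary screen hit whose fluorescence ratio, in both repeats, exceeds the weak agonist control mean by 3 SD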)
# Settings: DAMGO EC20, Fluo-4 calcium flux, at 1 µM; hits give high values
row,SMILES,outcome
1,COc1ccc(C(CNC(=O)COc2ccccc2OC)N(C)C)cc1OC (stereo not drawn),inactive
2,COc1ccc(C(CNC(=O)CCOc2ccccc2)N(C)C)cc1 (stereo not drawn),inactive
3,CN(C)C(CNc1ccc(C(F)(F)F)cn1)c1ccccc1 (stereo not drawn),inactive
4,Fc1ccc(-n2cc(CNCCc3cccnc3)c(-c3ccccc3Cl)n2)cc1,inactive
5,CCOC(=O)c1ccc(NC(=O)NCCc2cnc[nH]2)cc1,inactive
6,CN1CCN(C(=O)c2cccn(Cc3c(Cl)cccc3Cl)c2=O)CC1,inactive
7,Cc1sc2ncnc(NCC(c3ccccc3)N(C)C)c2c1C (stereo not drawn),inactive
8,O=C(O)C1C2C=CC(C2)C1C(=O)N1CCN(C/C=C/c2ccccc2)CC1 (stereo not drawn),inactive
9,CCCCN(CC)CCNC(=O)c1cc2c(-c3ccc(Cl)cc3)nn(C)c2s1,inactive
10,O=C(Nc1ccncc1)c1ccc(Cl)c(S(=O)(=O)N2CCc3ccccc32)c1,inactive
11,CC(=O)OCC[N+](C)(C)C,inactive
12,COc1ccc(CCN(C)C(=O)C2CCCN(C3CCN(Cc4ccccc4)CC3)C2)cc1OC (stereo not drawn),inactive
13,Cc1cc(C)cc(NC(=S)N2CCN(c3ncc(C(F)(F)F)cc3Cl)CC2)c1,inactive
14,COc1ccc(C(CNC(=O)Cc2ccc(-c3ccccc3)cc2)N(C)C)cc1 (stereo not drawn),inactive
15,O=c1c(Cc2ccccc2)c(O)ccn1CCc1cnc[nH]1,inactive
16,COc1ccc(C(=O)NNC(=S)NC(=O)c2cccs2)cc1,inactive
17,CCC(=O)NC(C)C(c1cccs1)N1CCN(c2ccccc2)CC1 (stereo not drawn),inactive
18,NCCCNC(=O)c1cc2ccccc2[nH]1,inactive
19,Cn1c2ccccc2c(=O)c2c(=O)n(C3CCCCC3)c(-c3ccco3)nc21,inactive
20,COc1ccc(-n2c3c(cc(C(=O)NNc4ccccc4)c2=O)C(=O)CC(C)(C)C3)cc1,inactive

row,SMILES,outcome
1,O=C(c1sc2ccccc2c1Cl)N(Cc1ccccc1)C1CCS(=O)(=O)C1 (stereo not drawn),inactive
2,CN(C)C(CNC(=S)Nc1ccc(Cl)cc1)c1cccnc1 (stereo not drawn),inactive
3,O=C1/C(=C\c2cc([N+](=O)[O-])ccc2O)SC(=S)N1Cc1ccc(Cl)cc1,inactive
4,Cc1ccc(C(=O)NNC(=S)NC(=O)COc2ccccc2)cc1,inactive
5,CCCCCc1c(O)nc(SCCN(C)C)[nH]c1=O,inactive
6,CC1CC(C)CN(CCCNS(=O)(=O)c2cc(Br)cc3c2N(C(=O)C2CC2)CC3)C1 (stereo not drawn),inactive
7,CN1C2C=C(N(CCc3ccccc3)C(=O)c3ccc(Cl)cc3)CC1CC2 (stereo not drawn),inactive
8,Cc1ccccc1C(=O)NNC(=S)NC(=O)COc1ccccc1,inactive
9,CCOC(=O)C1(CC2CCCCO2)CCN(Cc2cc(F)ccc2-n2cccn2)CC1 (stereo not drawn),inactive
10,Cc1ccc(NC(=O)CCN2CCC(Cc3ccccc3)CC2)cc1,inactive
11,CCCn1ncc(CN2CCC(n3nccc3NC(=O)CCc3ccccc3)CC2)c1C,inactive
12,Cc1sc2ncnc(NCC(c3ccco3)N(C)C)c2c1C (stereo not drawn),inactive
13,CCCN(CCC)CCNC(=O)CCC(=O)Nc1ccc2nc(N3CCOCC3)cc(C)c2c1,inactive
14,CCN1CCN(c2c(Cl)cccc2NC(=O)c2ccc([N+](=O)[O-])cc2)CC1,inactive
15,CN1CCN(c2ccc(NC(=O)c3ccc(-c4cccc([N+](=O)[O-])c4)o3)cc2)CC1,inactive
16,OCCC1CN(Cc2ccccc2-c2ccco2)CCN1Cc1ccccc1 (stereo not drawn),inactive
17,CN(C)C(CNC(=O)NC1CCCCC1)c1cccnc1 (stereo not drawn),inactive
18,O=C1S/C(=C\c2ccc(N3CCOCC3)o2)C(=O)N1Cc1c(F)cccc1Cl,inactive
19,COCCCn1c(N)c(-c2nc3ccccc3n2C)c2nc3ccccc3nc21,inactive
